Results taken from ChEMBL document CHEMBL3988442, “University of Dundee, Small-Polar-MMV Screening Library” (2021).
The campaign covered roughly 85,000 compounds. About 440 (0.52%) showed an effect of 50% or more. The list comes from a sample in which strong results are over-represented; it also holds similar structures and randomly drawn compounds.

Test: In vitro enzyme assay to detect hydrolysis of chlorophenol red-beta-D-[…] directly proportional to the number of Toxoplasma stably expressing beta-galactosidase
Assay type: functional, organism-based, Toxoplasma gondii
Parameters: scale not given: in the data most compounds retested in dose-response had high values

Row | SMILES | Percent Effect (50 µM) | Percent Effect (10 µM)
1 | CN(C)c1nc(CN)cs1 | -3.708% | 
2 | Cc1nc(C2(O)CCCNCC2)sc1CCOc1ccccc1.Cl (centres undefined) |  | -8.75%
3 | CCNc1cccc(OC)c1 | -5.589% | 
4 | CC(CN)C(=O)Nc1cn[nH]c1 (centres undefined) | 55.25% | 
5 | CCCOc1cccc(NCC(=O)N2CCNC2=O)c1 | 1.752% | 
6 | CCN1CN=C(NS(=O)(=O)c2ccc(C)cc2)NC1 | -65% | 
7 | CCC(CO)Nc1ncc(C(F)(F)F)cc1Cl (centres undefined) | -11.03% | 
8 | N#Cc1ccc(N2CCCC2C(=O)NC2CC2)cn1 (centres undefined) | 0.7704% | 
9 | Cc1cccc(OCc2ccc(C(=O)N3N=CCC3(O)C(F)(F)F)o2)c1 (centres undefined) |  | 93.63%
10 | CNCC1CCS(=O)(=O)C1 (centres undefined) | 7.416% | 
11 | CCCNC(=O)CCNC(=O)Nc1cc(C)cc(C)n1 | 12.25% | 
12 | CCN(CC)CCNC(=O)c1cnc(C(C)(C)C)s1 |  | 0.3139%
13 | CSCC(CCO)NC(=O)c1cccc(Cl)c1F (centres undefined) |  | -4.915%
14 | CCNc1ncc2c(n1)CN(c1ccc(C)c(C)c1)C2=O |  | 51.11%
15 | COCC(NC(=O)CNc1ccccc1)C(C)C (centres undefined) | 18.12% | 
16 | O=C(CN1C(=O)CC2(CCCCC2)C1=O)NC1CC1 | -7.096% | 
17 | CCCn1ccnc1CNC(=O)CCC(=O)N(C)C | -10.54% | 
18 | Cc1ccc([C@]2(O)CC[C@H]3CN(Cc4cccc(Cl)c4Cl)C[C@H]32)nc1.O=C(O)CC(O)(CC(=O)O)C(=O)O |  | 51.44%
19 | Cc1nnc(NCc2cccc(OCC3CCCO3)c2)c(C#N)c1C (centres undefined) |  | 91.1%
20 | Cc1ccc(CN(CCCn2ccnc2)Cc2c(F)cccc2F)s1.O=C(O)CC(O)(CC(=O)O)C(=O)O |  | 36.95%
21 | N#CCC(=O)Nc1ccc(N2CCOCC2)cc1 | -1.188% | 
22 | NCCC(=O)Nc1ccccc1 | 99.48% | 
23 | CCc1nccn1CCNC1CCN(c2nc3ccc(Cl)cc3s2)CC1 |  | 59.54%
24 | NC(=O)C[C@@H](N)c1ccccc1Cl | 50.18% | 
25 | COc1ccc(C(C)N(C)Cc2c(C3CC3)[nH]c3ncccc23)cc1.Cl (centres undefined) |  | 65.16%

Row | SMILES | Percent Effect (50 µM) | Percent Effect (10 µM)
26 | O=C(NCc1ccc2c(c1)OCO2)Nc1nccs1 | -9.702% | 
27 | O=C(c1cnccn1)N1CCC(CN2CCOCC2)CC1 |  | 17.94%
28 | O=C(N[C@@H]1CCOC[C@H]1O)c1ccncc1 | -0.1422% | 
29 | COCCC(=O)N(C)C(C)Cc1ncccc1C (centres undefined) | -3.603% | 
30 | Cc1ccc(F)c(NC(=O)N2CCOCC2CO)c1 (centres undefined) | 2.099% | 
31 | O=C(N1CCOCC1)[C@@]12CCO[C@@H]1CCN(C1CCCCC1)C2.O=C(O)C(F)(F)F |  | -8.917%
32 | Cc1ccccc1NC(=O)CCN1CCN(C)CC1 | -26.18% | 
33 | CN(C)c1ncc2c(n1)CN(C1CC(C)(C)NC(C)(C)C1)C2=O |  | -0.4714%
34 | O=C(NCC1CCCO1)c1nc2c(s1)CCCN2Cc1ccccc1 (centres undefined) |  | -17.89%
35 | c1ccc(-c2noc(CN3CCOC(Cn4cccn4)C3)n2)nc1 (centres undefined) |  | 4.093%
36 | CCN(CC)c1nc(C)cc(C(=O)Nc2cnn(CC)c2)n1 |  | -30.04%
37 | O=C(N1CCOCC1)[C@@]12CCO[C@@H]1CCN(C1CCOCC1)C2.O=C(O)C(F)(F)F |  | 86.48%
38 | CC(O)CN1CCN(Cc2cccc(C(=O)N(C)C)c2)CC1 (centres undefined) |  | 5.816%
39 | NCc1cccc(CN2CCCC2)c1 | 60.68% | 
40 | Cc1ccc2c(c1)C(=O)CCCS2(=O)=O | -6.954% | 
41 | Cc1ccc([C@]2(O)CC[C@H]3CN(Cc4cccc(F)c4F)C[C@H]32)nc1.O=C(O)CC(O)(CC(=O)O)C(=O)O |  | -4.995%
42 | COc1cc(Br)cnc1C#N | -14.47% | 
43 | CCC(C)C(=O)Nc1nccs1 (centres undefined) | -54.41% | 
44 | CCN(CCNS(=O)(=O)C1CCOCC1)C(=O)OC(C)(C)C |  | 6.938%
45 | Nc1n[nH]c(SCc2ccc3c(c2)OCCO3)n1 | 48.58% | 
46 | O=C(c1ccco1)N1CCC(N2CCCC2)CC1 | -19.12% | 
47 | CCn1nc(C)c2nc(C(C)C)nc(NCCCO)c21 |  | 1.913%
48 | NC(=O)C1(CNCc2cccc(F)c2)CCOCC1 | -0.9049% | 
49 | Cc1cs/c(=N/C(=O)c2csc(NCC(C)C)n2)[nH]1 |  | 19.16%
50 | O=C(NCc1nccs1)c1csc(NC2CC2)n1 | 6.462% | 

Row | SMILES | Percent Effect (50 µM) | Percent Effect (10 µM)
51 | COc1cc(NC(=O)CCN2CC(O)C2)cc(OC)c1 | -10.62% | 
52 | CC(=O)c1ccc(OCC(O)CNC2CCCC2)cc1 (centres undefined) | 6.61% | 
53 | CCc1cccc(C)c1NC(=O)CN1CCNC(=O)C1 | -0.5853% | 
54 | Cc1cc(C)nc(NC(=O)NC2CCC(O)CC2)c1 (centres undefined) | 31.49% | 
55 | CCC(=O)NC1CCCN(Cc2noc(C)n2)C1 (centres undefined) | 11.52% | 
56 | O=C(NCCc1ccccn1)Nc1cn[nH]c1 | -7.115% | 
57 | O=C(N1CCOCC1)[C@@]12CCO[C@@H]1CCN(C1CCC1)C2.O=C(O)C(F)(F)F |  | 41.32%
58 | CN(CC1CCOC1)C(=O)c1cc(F)ccc1F (centres undefined) | 12.99% | 
59 | CN(C)S(=O)(=O)c1ccc(-c2nc(C#N)c(NC(C)(C)C)o2)o1.Cl |  | 91.6%
60 | CNCCCNS(=O)(=O)c1ccc(Br)c(C(C)=O)c1 | 7.594% | 
61 | CN(C)C(=O)NCCNc1cccc(Br)c1 | -13.02% | 
62 | CCCc1nc(NCCCn2cccn2)c2c(n1)c(C)nn2CC |  | 20.81%
63 | Cn1ncnc1CCNc1cc(C2CC(N)C2)ncn1 (centres undefined) | 22.67% | 
64 | CC(N)(CO)c1ccc(Br)cc1 (centres undefined) | 5.046% | 
65 | CCN(Cc1nonc1C)C(=O)Cn1nc(C(F)(F)F)cc1C |  | 32.79%
66 | CCS(=O)(=O)c1cccc(CN)c1 | 21.69% | 
67 | Cc1nn(C)c2c(=O)n(Cc3ccc(Cl)cc3)nnc12 |  | 71.45%
68 | COCC(=O)N1CCCN(Cc2cnn(C)c2)CC1 | 1.219% | 
69 | Cc1nc(C)c(CNC(=O)c2ccnnc2)s1 | -0.5239% | 
70 | COc1ncccc1CNc1snc(Cl)c1C#N |  | 29.55%
71 | CN1CCC(NCC(O)c2cccc(OCc3ccccc3)c2)CC1 (centres undefined) |  | 74.89%
72 | O=C(CC1CC1)N1CCC2(CC1)CN(c1cccnc1)C(=O)CO2.O=C(O)C(F)(F)F |  | -21.74%
73 | O=C(NCC1CCOC1)c1ccoc1C(F)(F)F (centres undefined) | -4.875% | 
74 | CCCc1nc(N2CCC(C)CC2)c2c(n1)c(C)nn2CC |  | 25.59%
